A selection: hits, their analogues and other compounds. The true share with any hit is near 19%.
Shiga inhibitor = A qHTS for Small Molecule Inhibitors of Shiga Toxin. Vero cells, Shiga toxin protein synthesis inhibition reporter. 290,000 tested, 9.2% active. inhibition, % at 38.7 µM; in the data active = inhibition mostly above about 28%, no sharp cut-off; inactive = mostly below about 43%; also: 0% is about no effect
Pf growth 48h = Primary qHTS for delayed death inhibitors of the malarial parasite plastid, 48 hour incubation; P. falciparum luciferase growth in erythrocytes, 48 h; Potency, µM (series often up to 28.7 µM), inactives show top-dose activity change, negative = inhibition, usual class: inhibitors; 310,000 tested, 5.9% active; AID 504832, 2011; also: potency is read from the fitted curve at half-maximal effect; % is scaled to controls: 0 for no effect and ±100 for the full control effect
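Cell-based growth assay: transgenic P. falciparum expressing firefly luciferase, cultured in red cells within RPMI 1640 containing 0.5% w/v Albumax, 24 mM bicarbonate and gentamycin. A drop in luciferase activity indicates inhibition.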
CHX counter = Cycloheximide Counterscreen for Small Molecule Inhibitors of Shiga Toxin; cell reporter, cycloheximide protein synthesis inhibition counterscreen; max response, %; 300,000 tested, 12% active; in the data active = max response mostly above about 13%, no sharp cut-off; inactive = mostly below about 14%; also: read at 38.3 µM for the half of the compounds with a filed dose; 0% is about no effect
Pf growth 96h = Primary qHTS for delayed death inhibitors of the malarial parasite plastid, 96 hour incubation | Potency, µM (titrated, usually from 28.7 µM), for inactives: top-dose activity change, negative = inhibition, most hits filed as inhibitors | P. falciparum luciferase reporter growth, 96 h | 320,000 tested, 6.9% active; also: potency is read from the fitted curve at half-maximal effect; % is scaled to controls: 0 for no effect and ±100 for the full control effect
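Readout is luminescence from an integrated firefly luciferase in P. falciparum. Red cells, 2% hematocrit and 0.05% parasitemia final, were cultured with compound through two parasite generations (96 hours) at 37 C, 5% CO2.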
SARS PLP yeast = qHTS of Yeast-based Assay for SARS-CoV PLP. 330,000 tested, 0.19% active. S. cerevisiae expressing SARS-CoV PLpro, growth rescue. Potency, µM (top dose mostly 32.9 µM), inactives show at the top dose activity, positive = growth rescue, hits mostly activators. AID 485353, 2010; calls by dose curve; also: potency is read from the fitted curve at half-maximal effect; 0% is about no effect; nearly all actives have a fitted effect of over 55% in size
AMA1-RON2 inh = qHTS for Inhibitors of AMA1-RON; Towards Development of Antimalarial Drug Lead: Primary Screen; Potency, µM (doses to about 58.2 µM), inactives show at the highest dose activity change, negative = inhibition, actives largely listed as inhibitors; 360,000 tested, 0.2% active; Plasmodium falciparum AMA1 (3D7) - RON2 peptide interaction; AlphaScreen AMA1-biotinylated RON2 peptide binding;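 also: potency is read from the fitted curve at half-maximal effect; 0% = vehicle wells and -100% = peptide control; nearly all actives have a fitted effect of over 45% in size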
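AMA1 (3D7) with his tag at 25 nM final met compounds first, then biotinylated RON2 peptide at 25 nM; detection used donor plus acceptor beads, 10 µg/mL apiece, read by AlphaScreen after 30 min at room temperature.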
* marks the source's active call; other numbers are inactive results. Unless noted, calls follow the shape of the dose curve; as a rule, active = well fitted curve in the direction sought with a large enough effect; inconclusive = small, poorly fitted or top-dose-only effect, or another doubt; inactive = no such curve, though single readings can be large; an effect the other way counts as inactive or inconclusive.

Cc1cc(NC(=O)c2cccc(COc3ccc(Br)cc3)c2)no1 was read as Shiga inhibitor active, Pf growth 48h 233%, CHX counter 112*, Pf growth 96h -21%, SARS PLP yeast 9% and AMA1-RON2 inh 5%.
Screening O=C(CNc1ccc(Cl)cc1)c1ccc(Br)cc1 returned Shiga inhibitor 12, Pf growth 48h inconclusive, CHX counter -1, Pf growth 96h inconclusive, SARS PLP yeast 2% and AMA1-RON2 inh -5%.
COc1cc(CO)ccc1OCC(=O)N1CCc2ccccc21 was read as Shiga inhibitor 24*, Pf growth 48h 0%, CHX counter 19*, Pf growth 96h inconclusive, SARS PLP yeast -2% and AMA1-RON2 inh -7%.
For COc1ccc(/C=C/C(=O)NCCOc2ccccc2OC)cc1 the results were Shiga inhibitor 12, Pf growth 48h -8%, CHX counter -2, Pf growth 96h inconclusive, SARS PLP yeast 13% and AMA1-RON2 inh -10%.
For Cc1cc(C)c(NN=c2c(=O)c3ccccc3c2=O)c(C)c1 the results were Shiga inhibitor 7, CHX counter 30*, Pf growth 96h 28%, SARS PLP yeast -6% and AMA1-RON2 inh -6%.
Screening Cc1ccc(-c2noc(CCC(=O)NC3CC3)n2)cc1 returned Shiga inhibitor 43, Pf growth 48h 38%, CHX counter 20*, Pf growth 96h 24%, SARS PLP yeast 8% and AMA1-RON2 inh -10%.
`CCOC(=O)C[C@H]1c2ccc(C(F)(F)F)cc2S(=O)(=O)N1c1cccc(OC)c1` gave AMA1-RON2 inh 11%.
For COc1ccc(NC(=O)CN(C)C(=O)CSc2nc3ccccc3s2)cc1 the results were Pf growth 48h -6%, Pf growth 96h 0% and AMA1-RON2 inh 0%.
Screening CCCCCOC(=O)NCC(O)c1ccccc1 (stereo not drawn) returned Shiga inhibitor 86*, Pf growth 48h 167%, CHX counter 68*, Pf growth 96h 411%, SARS PLP yeast 7% and AMA1-RON2 inh -4%.
For O=C(O)c1ccc(NNC(=S)Nc2cc(C(F)(F)F)ccc2Cl)cc1 the results were Shiga inhibitor 59*, Pf growth 48h 152%, CHX counter 36*, Pf growth 96h 404%, SARS PLP yeast 4% and AMA1-RON2 inh 83%.
Screening CN(C)/C=C(\C#N)C(N)=C(C#N)C#N returned Shiga inhibitor 18, Pf growth 48h inconclusive, CHX counter -1, Pf growth 96h 59%, SARS PLP yeast 2% and AMA1-RON2 inh -3%.
Cc1cc(C(=O)NNC(=O)c2ccc(Cl)c(S(N)(=O)=O)c2)c(C)o1 was read as SARS PLP yeast 2% and AMA1-RON2 inh -4%.
For CCOc1ccc(C(C)NC(=O)c2ccccc2F)cc1 (stereo not drawn) the results were Shiga inhibitor 8, Pf growth 48h -13%, CHX counter 0, Pf growth 96h -61%, SARS PLP yeast 5% and AMA1-RON2 inh 11%.
Screening COc1ccc(C(C)=O)cc1CN1C(=O)C(Cc2ccccc2)ON=C1c1ncccc1C (stereo not drawn) returned AMA1-RON2 inh 7%.
Screening O=C(O)c1cccc(N2C(=O)c3ccc(Oc4ccc(Cl)cc4)cc3C2=O)c1 returned Shiga inhibitor 26, Pf growth 48h -4%, CHX counter 20*, Pf growth 96h 9%, SARS PLP yeast 0% and AMA1-RON2 inh -3%.
COc1ccc(Nc2nc(N3CCCCC3)nc3ccccc23)c(OC)c1 was read as Shiga inhibitor -14, CHX counter -3, Pf growth 96h -89%, SARS PLP yeast 3% and AMA1-RON2 inh 18%.
`COc1cc(OC)cc(-c2nc3ccccc3c(=O)n2OC(=O)c2ccc(Br)cc2)c1` gave Shiga inhibitor -3, Pf growth 48h -30%, CHX counter 2, Pf growth 96h 0%, SARS PLP yeast inconclusive and AMA1-RON2 inh 19%.
Screening O=C(CC1Sc2ccccc2NC1=O)c1ccc(Br)cc1 (stereo not drawn) returned Shiga inhibitor 58*, Pf growth 48h 45%, CHX counter 38*, Pf growth 96h 49%, SARS PLP yeast -2% and AMA1-RON2 inh -5%.
`CCOC(=O)c1ccc(NCc2nc3ccccc3n2C)cc1` gave Shiga inhibitor 43, Pf growth 48h 29%, CHX counter 32*, Pf growth 96h 18%, SARS PLP yeast -6% and AMA1-RON2 inh -3%.
For O=C(Nc1ccccc1F)c1cnccn1 the results were Shiga inhibitor 53*, Pf growth 48h 43%, CHX counter 18*, Pf growth 96h inconclusive, SARS PLP yeast -1% and AMA1-RON2 inh 7%.
`COc1ccc(-c2noc(CNS(=O)(=O)c3ccccc3)n2)cc1` gave Shiga inhibitor 41, Pf growth 48h 30%, CHX counter 17*, Pf growth 96h 73%, SARS PLP yeast -3% and AMA1-RON2 inh 14%.
`CCOC(=O)C(=O)N/N=C/c1ccc(F)cc1` gave Shiga inhibitor 23, Pf growth 48h 25%, CHX counter 2, Pf growth 96h 20%, SARS PLP yeast -1% and AMA1-RON2 inh -18%.
CNc1cccc(-c2ccc(C(=O)N3CCOCC3)cc2)n1 was read as AMA1-RON2 inh 0%.
Screening COCCn1c(C)cc(C(=O)CSc2nc3ccccc3o2)c1C returned Shiga inhibitor 120*, Pf growth 48h 111%, CHX counter 51*, Pf growth 96h 147%, SARS PLP yeast -2% and AMA1-RON2 inh -2%.
`COc1ccc(OCCOc2ccc(C)nc2[N+](=O)[O-])cc1` gave Shiga inhibitor 93*, Pf growth 48h 157%, CHX counter 49*, Pf growth 96h 110%, SARS PLP yeast -19% and AMA1-RON2 inh 7%.
For O=C(O)CC1S/C(=N/N=C/c2ccc([N+](=O)[O-])cc2)N(c2ccc(O)cc2)C1=O (stereo not drawn) the results were Shiga inhibitor -6, Pf growth 48h 5%, CHX counter 2, Pf growth 96h 20%, SARS PLP yeast 0% and AMA1-RON2 inh -4%.
`COc1cccc(NC(=S)N2CCN(C(c3ccccc3)c3ccccc3)CC2)c1` gave Shiga inhibitor -7, Pf growth 48h 26%, CHX counter -4, Pf growth 96h 31%, SARS PLP yeast inconclusive and AMA1-RON2 inh -1%.
`CCOC(=O)c1sc(NC(=O)CN2C(=O)NC3(CC(C)CC(C)(C)C3)C2=O)c(C(=O)OCC)c1C` (stereo not drawn) gave Shiga inhibitor 6, Pf growth 48h 8.3µM*, CHX counter -1, Pf growth 96h 2.1µM*, SARS PLP yeast 17% and AMA1-RON2 inh 15%.
For COc1cc(-c2cc3nc(NCCOc4ccccc4)ccn3n2)cc(OC)c1OC the results were AMA1-RON2 inh -16%.

Assay outcomes: PubChem, National Center for Advancing Translational Sciences (NCATS)
